The source of these data is PubChem BioAssay.

Active and inactive are the calls of the source. Unless noted, no rule for the calls is given here.

Assay [1] is described as follows: viability loss with induced miR-34 in A549 – imaging, A549 dox-inducible miR-34, nuclei and caspase counts, primary screen (AID 1347080;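 active = compounds whose cell count with miR-34 switched on is under 0.7 times the count with it off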). The note with it: A549 miR-34 inducible, Hoechst nuclei count, 48 h.
Assay [2] is described as follows: blockers of cellular phospholipid synthesis – cell-based, LOPAC library, screen 4, primary screen (AID 1347384). The note with it: animal cells, phospholipid biosynthesis inhibition screen; at 10 µM.
Assay [3] in a line: galactose survival enhancers in mitochondrial complex I cybrids – cell-based, galactose medium, ATP luminescence, primary screen (AID 1645843;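 active = z-score of at least 1.8 in each of two replicates, scored against plate mean and spread of sample wells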;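 also: positive z means more ATP and so rescue of galactose-driven cybrid death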). The note with it: complex I mutant cybrid cells, 72 h, stronger effect = higher value.
Assay [4] in a line: compounds altering circadian rhythm period length – cell-based, LOPAC library, luminescence reporter (AID 2774).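 Also: values are relative to mean of DMSO wells on each plate.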 As to conditions: circadian reporter cells, at 7 µM, actives lie on both sides.
Assay [5] concerns Hepatitis C virus NS3 helicase. Put plainly: blockers of NS3h binding to ssDNA – biochemical, fluorescence polarization, LOPAC1280 library, primary screen (AID 687035; in the data active = inhibition above about 37%). The note with it: Purified HCV NS3 helicase, Cy5-dT15 ssDNA binding fluorescence polarization; stronger effect = higher value; concentration not given here.
Assay [6] is described as follows: compounds altering Cy5-DNA-NS3h complex signal – biochemical, LOPAC1280, artefact control for HCV NS3 helicase inhibitor project (AID 687037). The note with it: Cy5-DNA-NS3h complex fluorescence interference counterscreen. Background: The purpose of a counterscreen is to sort out artefacts and off-target activity.
[7] abbreviates: stronger effect = lower value, cell number ratio, induced over uninduced.
The mark [8] stands for this setting: measured here: relative caspase fold change +Dox/-Dox.
[9] abbreviates: measured here: total cells with miR-34 induction, stronger effect = lower value.
The mark [10] stands for this setting: measured here: total cells without miR-34 induction.

As to `CCCCCCCCCCCCCCCCCCN(CCCCCCCCCCCCCCCCCC)CCCN(CCO)CCO`, the fold change in assay [1] (setting [7]) was 0.981 (inactive); in assay [1] (setting [8]) it was 1.42. In addition, the figures for the cell count in assay [1] (setting [9]) and in assay [1] (setting [10]) were 10100 and 10300, respectively. In assay [2], the call was inactive. In assay [3], the z-score was 0.39 (inactive).
For the compound `Nc1nc2ccc(Cl)cc2n2c(-c3ccccc3)nnc12`, the fold change was 1.08 (inactive) in assay [1] (setting [7]) and 0.972 in assay [1] (setting [8]). In addition, the cell count was 11200 in assay [1] (setting [9]) and 10300 in assay [1] (setting [10]). The compound was called inactive in assay [2]. Besides, in assay [3], the z-score was 1.13 (inactive).
`CSc1nc(N)c2ncn([C@@H]3O[C@H](COP(=O)(O)OP(=O)(O)OP(=O)(O)O)[C@H](O)C3O)c2n1` (stereo not given in full): the period change in assay [4] is -0.07 h (inactive). Besides, in assay [5], the inhibition was 41% (active). Also, the fluorescence ratio (interference) in assay [6] is 1 (inactive). Besides, the fold change in assay [1] (setting [7]) was 0.981 (inactive); in assay [1] (setting [8]), 2.88. The cell count in assay [1] (setting [9]) is 9690; in assay [1] (setting [10]), 9880. Further, the result in assay [2] was inactive. Also, in assay [3], the z-score is 1.04 (inactive).
In the case of `CC[C@H]1OC(=O)[C@H](C)C(O[C@H]2C[C@@](C)(OC)[C@@H](O)[C@H](C)O2)[C@H](C)[C@@H](OC2O[C@H](C)C[C@H](N(C)C)[C@H]2O)[C@](C)(O)C[C@@H](C)CN(C)[C@H](C)[C@@H](O)[C@]1(C)O` (stereo not given in full), the figures for the fold change in assay [1] (setting [7]) and in assay [1] (setting [8]) were 1.06 (inactive) and 1.99, respectively. The cell count came to 10100 in assay [1] (setting [9]) and 9500 in assay [1] (setting [10]). Also, the call in assay [2] was inactive. In addition, the z-score in assay [3] is -0.895 (inactive).
As to `CCC1(O)CC2CN(CCc3c([nH]c4ccccc34)[C@@](C(=O)OC)(c3cc4c(cc3OC)N(C)C3[C@]45CCN4CC=C[C@@](CC)([C@@H](OC(C)=O)[C@]3(O)C(=O)OC)[C@H]45)C2)C1` (stereo not given in full), in assay [4], the period change is 0.43 h (inactive). For the same compound, the inhibition in assay [5] was -2% (inactive). Further, in assay [6], the fluorescence ratio (interference) was 1 (inactive). The fold change in assay [1] (setting [7]) is 1.18 (inactive); in assay [1] (setting [8]), 0.644. Besides, the figures for the cell count in assay [1] (setting [9]) and in assay [1] (setting [10]) were 1680 and 1430, respectively. In addition, the compound was called inactive in assay [2]. Besides, the z-score in assay [3] was -1.17 (inactive).
As for `OC[C@H]1O[C@@H](n2cnc3c(NC4CCCCC4)ncnc32)[C@H](O)[C@@H]1O`, the period change in assay [4] is 0.08 h (inactive). Also, the inhibition in assay [5] is -1% (inactive). Moreover, the fluorescence ratio (interference) in assay [6] is 1 (inactive). For the same compound, the fold change in assay [1] (setting [7]) was 0.959 (inactive); in assay [1] (setting [8]) it was 1.25. Moreover, the cell count in assay [1] (setting [9]) came out at 9650; in assay [1] (setting [10]), 10100. For the same compound, in assay [2], the result was inactive. The z-score in assay [3] is 0.865 (inactive).
As to `N[C@H](C(=O)O)[C@H]1C[C@@H]1C(=O)O`, in assay [4], the period change is 0.045 h (inactive). The inhibition in assay [5] was 2% (inactive). Besides, the fluorescence ratio (interference) in assay [6] is 1 (inactive). The values for the fold change in assay [1] (setting [7]) and in assay [1] (setting [8]) were 0.968 (inactive) and 1.24, respectively. Also, the cell count in assay [1] (setting [9]) came out at 9910; in assay [1] (setting [10]) it was 10200. Besides, the result in assay [2] was inactive. For the same compound, the z-score in assay [3] is 0.225 (inactive).
Turning to `CC(=O)/C(C)=N/O`, in assay [4], the period change was 0.15 h (inactive). Besides, the fold change in assay [1] (setting [7]) was 0.97 (inactive); in assay [1] (setting [8]), 2.72. For the same compound, the cell count turned out to be 9060 in assay [1] (setting [9]) and 9340 in assay [1] (setting [10]). Besides, the compound was classed as inactive in assay [2]. Further, the z-score in assay [3] was 0.485 (inactive).
For the compound `O=c1[nH]ccc2c(O)cccc12`, in assay [4], the period change was 0.03 h (inactive). For the same compound, the inhibition in assay [5] was -3% (inactive). Moreover, in assay [6], the fluorescence ratio (interference) was 0.9 (inactive). Further, the fold change in assay [1] (setting [7]) is 1.09 (inactive); in assay [1] (setting [8]) it was 1.24. Besides, the values for the cell count in assay [1] (setting [9]) and in assay [1] (setting [10]) were 10100 and 9200, respectively. In addition, the result in assay [2] was inactive. In addition, in assay [3], the z-score is 0.02 (inactive).

As a reminder, the inhibition is the change of the read-out against control, counted positive when it falls.
